# Activity calls are given as the source filed them.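 Rule for the calls, unless noted: active = inhibition of the reporter signal at or above 50%; inactive = inhibition below 50%.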
# What was measured:
# [1] = inhibitors of TNFa-induced NFkB p65 translocation, primary screen, imaging, HUVEC, MLSMR starter and 10KST1 sets (AID 438;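 active = inhibition above 20% together with a positive visual image hit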;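 note: compound added about 3h40 before a 20 min TNFalpha stimulation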;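 for inhibition: signal is the nuclear over cytoplasmic p65 intensity ratio per well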); conditions: HUVEC TNFa-induced p65 nuclear translocation; cell count: measured here: nuclei count (cytotoxicity indicator), at 2.08 µM; inhibition: at 2 µM, stronger effect = higher value, 0% TNFa-plus-vehicle, 100% no-TNFa wells
# [2] = reduction of polyQ htt aggregates in cells – imaging, exon1htt(103Q)mCFP cells, high-content imaging, primary screen (AID 483;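 active = visual image review flags a hit and inhibition of aggregation exceeds 20%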;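 note: compound exposure lasted 3 days before fixation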;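 for nuclei count: percent of the per-plate median nuclei count of sample wells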); conditions: exon1htt(103Q)mCFP cell line, aggregate imaging, at 2 µM; inhibition of aggregation: stronger effect = higher value; nuclei count: measured here: cell count, toxicity
# [3] = endothelial E-selectin expression blockers – imaging, HUVEC, immunofluorescence, MLSMR starter and 10KST1 sets, primary screen (AID 487;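 active = visually confirmed hit in the image check and inhibition above 20%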;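 for inhibition: signal is fraction of cell area covered by stained E-selectin grains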;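 for nuclei count: 100% = median nuclei count of all wells on the same plate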); conditions: HUVEC TNFalpha-induced E-selectin immunofluorescence imaging, at 2 µM; inhibition: stronger effect = higher value; nuclei count: measured here: cell number, toxicity
# [4] = Primary imaging screen for DUSP6 inhibitors that restore phospho-Erk in transfected HeLa cells, chemical complementation (AID 609;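 active = compounds giving at least 50% inhibition in the cell-based MKP-3 phosphatase rescue imaging test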;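 for inhibition: phospho-Erk level distribution per well compared with pooled transfected vehicle control wells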); conditions: HeLa MKP-3 transfected, phospho-Erk imaging KS statistic, at 10 µM, cells stimulated with TPA for 15 min
# [5] = target: Dual specificity protein phosphatase 6 (Homo sapiens) (UniProt Q16828); assay: as above; conditions: HeLa MKP-3 transfected, phospho-Erk imaging KS statistic; at 10 µM; stronger effect = higher value; cells stimulated with TPA for 15 min
# [6] = target: Voltage-gated potassium channel subunit beta-2 (Rattus norvegicus) (UniProt P62483); assay: inhibitors of rat Kvbeta2 reductase activity – biochemical, NADPH fluorescence, primary screen (AID 622;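 active = fluorescence slope higher than the sample average by over 3 SD, cut at about -0.22 in these data, passing the limit was not always enough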;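 note: slope of raw intensity against log time taken from 70 to 1610 s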); conditions: recombinant KvBeta, 4-cyanobenzaldehyde reduction, at 10 µM, stronger effect = higher value
# [7] = target: Voltage-gated potassium channel subunit beta-2 (Rattus norvegicus) (UniProt P62483); assay: enhancers of rat Kvbeta2 NADPH turnover – biochemical, NADPH fluorescence, primary screen (AID 623;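 active = NADPH fluorescence slope more negative than the mean of all samples by about 3 SD, 99.7% confidence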;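 note: fluorescence intensity change per second fitted from 20 to 320 s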); conditions: Recombinant KvBeta, NADPH fluorescence decrease slope, 10 min; at 10 µM; stronger effect = lower value
# [8] = target: Muscarinic acetylcholine receptor M4 (Homo sapiens) (UniProt P08173); assay: M4-linked GIRK flux change, two-sided – cell-based, HEK293 M4/GIRK, thallium flux, BTC-AM, M4 allosteric agonist project, primary screen (AID 625;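 active = fluorescence slope after compound addition differing from the mean of all tested samples at 99.7% confidence, mostly higher but some lower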;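 note: thallium influx through GIRK channels coupled to M4 in HEK293 cells with BTC-AM dye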); conditions: at 10 µM, actives lie on both sides
# [9] = inhibitors of larval lipid processing in zebrafish, primary screen, whole organism, PED6 fluorescence, gall bladder and intestine (AID 686;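 active = a full or partial loss of lipid-probe fluorescence in the fish gall bladder, intestine or both, judged by eye; inactive = no fluorescence loss, or compound toxic to the fish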;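 note: larvae 5 to 7 days old with five fish per well; signal comes from phospholipase A2 cleavage of quenched PED6 carried via bile; overnight exposure to compound and PED6 before scoring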); conditions: Zebrafish larvae PED6 lipid processing, fluorescence scoring; screened at 20 µM (by protocol)
# [10] = loss of swimming-algae plug formation – whole organism, Chlamydomonas reinhardtii, WT vs cilia-less mutant, absorbance, 96-well, primary screen (AID 463189;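 active = inhibition at or above 50% relative to wild type and mutant plate controls; inactive = inhibition below 50%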;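 note: 0% = wild type cc124 cells in DMSO and 100% = ciliumless bld1 mutant cells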); conditions: Chlamydomonas reinhardtii gravitaxis, OD600 absorbance, 2 days; at 10 µM; stronger effect = higher value
# [11] = blockers of RIG-like receptor reporter activation – cell-based, Sendai virus stimulus, luciferase, 10K MLSCN set, TLR/RLR signaling modifier project, primary screen (AID 602276;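 active = inhibition at or above 50% at 10 µM; inactive = inhibition below 50%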;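 note: firefly luciferase from ISG56 promoter only with Renilla not read in this screen; 0% = Sendai virus plus DMSO and 100% = medium plus DMSO without virus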); conditions: HEK293 RL24 IRF3 luciferase reporter, at 10 µM, stronger effect = higher value
# [12] = TLR3 IRF3 reporter activation blockers – cell-based, poly I:C stimulus, luciferase, 10K MLSCN set, primary screen (AID 602277); conditions: HEK293-TLR3 RL24 IRF3 luciferase reporter, at 10 µM, stronger effect = higher value
# [13] = measured here: cell density z-score
# [14] = measured here: nuclear c-Myc green intensity z-score
# [15] = measured here: nuclear pErk red intensity z-score, stronger effect = higher value
# Sequence of Voltage-gated potassium channel subunit beta-2 (Rattus norvegicus) (P62483 whole entry, looked up): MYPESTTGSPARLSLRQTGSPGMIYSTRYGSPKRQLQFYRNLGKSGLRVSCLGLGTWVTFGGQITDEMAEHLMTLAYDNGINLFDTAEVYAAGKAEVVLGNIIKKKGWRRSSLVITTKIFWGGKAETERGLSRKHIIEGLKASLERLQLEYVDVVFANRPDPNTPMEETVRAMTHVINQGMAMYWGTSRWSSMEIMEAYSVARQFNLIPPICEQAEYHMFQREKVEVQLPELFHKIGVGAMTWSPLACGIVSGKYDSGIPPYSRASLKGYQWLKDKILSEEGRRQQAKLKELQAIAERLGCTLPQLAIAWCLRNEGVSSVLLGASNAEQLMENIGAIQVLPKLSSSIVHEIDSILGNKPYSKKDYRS
# Sequence of Muscarinic acetylcholine receptor M4 (Homo sapiens) (P08173 whole entry, looked up): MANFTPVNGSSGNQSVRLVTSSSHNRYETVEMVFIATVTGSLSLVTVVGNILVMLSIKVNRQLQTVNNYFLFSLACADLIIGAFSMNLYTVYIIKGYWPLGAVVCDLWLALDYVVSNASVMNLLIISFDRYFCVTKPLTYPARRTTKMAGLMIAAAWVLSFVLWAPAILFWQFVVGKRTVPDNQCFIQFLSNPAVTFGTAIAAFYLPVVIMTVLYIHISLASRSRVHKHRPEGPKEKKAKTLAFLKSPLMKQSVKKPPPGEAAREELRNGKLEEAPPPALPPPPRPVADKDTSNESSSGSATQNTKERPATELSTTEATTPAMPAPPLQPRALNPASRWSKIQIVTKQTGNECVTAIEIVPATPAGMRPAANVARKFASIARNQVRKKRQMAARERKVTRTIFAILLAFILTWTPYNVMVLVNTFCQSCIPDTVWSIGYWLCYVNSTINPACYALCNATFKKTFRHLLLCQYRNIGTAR
# Sequence of Dual specificity protein phosphatase 6 (Homo sapiens) (Q16828 whole entry, looked up): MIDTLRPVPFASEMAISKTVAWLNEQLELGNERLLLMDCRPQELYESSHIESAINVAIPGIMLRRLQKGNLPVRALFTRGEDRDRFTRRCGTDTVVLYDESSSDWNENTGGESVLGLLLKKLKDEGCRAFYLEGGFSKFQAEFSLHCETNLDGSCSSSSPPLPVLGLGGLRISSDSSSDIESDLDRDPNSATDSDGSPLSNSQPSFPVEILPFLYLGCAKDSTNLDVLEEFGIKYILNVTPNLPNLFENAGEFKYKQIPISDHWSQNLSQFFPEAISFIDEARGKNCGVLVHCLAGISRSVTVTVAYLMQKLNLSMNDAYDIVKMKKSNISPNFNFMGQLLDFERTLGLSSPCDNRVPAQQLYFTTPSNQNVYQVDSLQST
SMILES,cell count [1],inhibition [1],inhibition of aggregation [2],nuclei count [2],inhibition [3],nuclei count [3],"z-score [4, 13]","z-score [4, 14]","z-score [4, 15]",inhibition [5],fluorescence slope [6],NADPH fluorescence slope [7],fluorescence slope [8],outcome [9],inhibition [10],inhibition [11],inhibition [12]
Cc1ccc(/C=N/n2nnnc2N)o1,674,-1.3% (inactive),3.9% (inactive),132%,-8.1% (inactive),133%,0.152,-0.504,0.0866,1.04% (inactive),-0.487 (inactive),-2.1e-05 (inactive),0.00641 (inactive),inactive,5.51% (inactive),-2.49% (inactive),3.55% (inactive)
O=C(NCc1cccnc1)c1ccc(=O)oc1,649,-2% (inactive),-18.7% (inactive),103%,43% (inactive),110%,-0.741,1.41,-1.58,4.37% (inactive),-0.496 (inactive),-4.3e-05 (inactive),0.00411 (inactive),inactive,18.7% (inactive),10.2% (inactive),11.5% (inactive)
CCOC(=O)c1ccc(CC2S/C(=C(\C#N)C(C)=O)NC2=O)cc1 (stereo not given),508,-6.4% (inactive),-13.4% (inactive),100%,-87.6% (inactive),145%,1.03,-0.573,0.337,13.4% (inactive),-0.384 (inactive),-4.5e-05 (inactive),0.00533 (inactive),inactive,13.1% (inactive),6.73% (inactive),-11.5% (inactive)
CCCCc1nc(NCCNC(=O)c2ccco2)c(C#N)c2c1CSC(C)(C)C2,552,-4.6% (inactive),-1% (inactive),95.2%,-75.5% (inactive),122%,0.34,-0.704,0.0149,9.07% (inactive),-0.478 (inactive),-5.7e-05 (inactive),0.00431 (inactive),inactive,3.31% (inactive),1.84% (inactive),7.1% (inactive)
O=C(C1CC1(c1ccccc1)c1ccccc1)N1CCOCC1 (stereo not given),402,-6.3% (inactive),13.6% (inactive),80.6%,-60.9% (inactive),150%,0.0865,-1.65,-0.311,-0.584% (inactive),-0.416 (inactive),-6.1e-05 (inactive),0.00482 (inactive),inactive,35% (inactive),18.5% (inactive),22.6% (inactive)
Nc1nnnn1/N=C/c1ccccn1,568,-2.8% (inactive),-8.1% (inactive),98.2%,-155% (inactive),142%,1.54,-1.1,-0.159,34.3% (inactive),-0.513 (inactive),-6e-05 (inactive),0.00549 (inactive),inactive,26.1% (inactive),-14.9% (inactive),-32% (inactive)
N#CC1=C(N)N(c2ccccc2)C(c2ccccc2)C1(C#N)C#N (stereo not given),635,-9.5% (inactive),-8% (inactive),97.6%,7.2% (inactive),132%,0.909,-0.703,1.5,-6.59% (inactive),-0.346 (inactive),-7.8e-07 (inactive),0.00486 (inactive),inactive,58.7% (active),16.9% (inactive),17.3% (inactive)
Fc1ccc(-c2cnc[nH]2)cc1,501,0.1% (inactive),-41% (inactive),64.4%,-88.1% (inactive),109%,-1.11,0.681,-1.47,3.42% (inactive),-0.513 (inactive),-9.6e-05 (inactive),0.00534 (inactive),inactive,-0.515% (inactive),-22.9% (inactive),-37.6% (inactive)
Nc1nc(NC(=O)c2cccs2)nn1-c1ccccc1,647,-6.2% (inactive),2.6% (inactive),104%,28.5% (inactive),140%,-2.6,0.834,1.83,14.4% (inactive),-0.486 (inactive),-6.6e-05 (inactive),0.00702 (inactive),inactive,-2.85% (inactive),-31.7% (inactive),-72.3% (inactive)
CCCCCn1c2nc3ccccc3nc2c2c(=O)n(CC(C)C)cnc21,641,-4.1% (inactive),14.3% (inactive),105%,-73.9% (inactive),130%,-0.357,2.75,1.53,15% (inactive),-0.429 (inactive),-4.4e-05 (inactive),0.00475 (inactive),inactive,16.4% (inactive),19.4% (inactive),19.9% (inactive)

# From PubChem BioAssay
